GLP1R ag = GLP-1 receptor (human) agonism | P43220 | HEK293 GLP-1R CRE-luciferase, luminescence, 4-6 h; cells express a hypersensitive GLP-1R form | AID 624172 | 380,000 compounds, 0.007% hits | Potency, µM (doses to about 45.6 µM), inactives show at the highest dose activation, actives largely listed as activators; further: % of control where 0% means no effect
HEK293 tox = cytotoxic in the GLP-1 receptor inverse agonist counter-screen; Potency, µM (doses to about 38.3 µM), for inactives: at the highest dose activity change, negative = inhibition, hits mostly inhibitors; 410,000 compounds, 0.13% hits; HEK293 cAMP-luciferase reporter cells, luminescence, 24 h;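 further: loss of luciferase light is scored as toxicity; on the % scale 0 is the no-effect control and ±100 the full control effect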
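Here, cytotoxicity is scored as loss of luminescence. The MLSMR collection was tested on cells seeded in medium containing 10% Nu serum, with a 24 hr compound exposure preceded by 12 hours of culture.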
PTHR1 ag = PTHR1 (human) receptor agonism; Potency, µM (top dose mostly 115 µM), for inactives: top-dose activation, usual class: activators; HEK293 GP2 PTHR1 cells, GloSensor cAMP luminescence, 1 h; 410,000 compounds, 0.075% hits; Q03431; AID 743266; further: nearly all actives have a fitted effect of over 55% in size
Target sequence (Q03431 whole entry, looked up): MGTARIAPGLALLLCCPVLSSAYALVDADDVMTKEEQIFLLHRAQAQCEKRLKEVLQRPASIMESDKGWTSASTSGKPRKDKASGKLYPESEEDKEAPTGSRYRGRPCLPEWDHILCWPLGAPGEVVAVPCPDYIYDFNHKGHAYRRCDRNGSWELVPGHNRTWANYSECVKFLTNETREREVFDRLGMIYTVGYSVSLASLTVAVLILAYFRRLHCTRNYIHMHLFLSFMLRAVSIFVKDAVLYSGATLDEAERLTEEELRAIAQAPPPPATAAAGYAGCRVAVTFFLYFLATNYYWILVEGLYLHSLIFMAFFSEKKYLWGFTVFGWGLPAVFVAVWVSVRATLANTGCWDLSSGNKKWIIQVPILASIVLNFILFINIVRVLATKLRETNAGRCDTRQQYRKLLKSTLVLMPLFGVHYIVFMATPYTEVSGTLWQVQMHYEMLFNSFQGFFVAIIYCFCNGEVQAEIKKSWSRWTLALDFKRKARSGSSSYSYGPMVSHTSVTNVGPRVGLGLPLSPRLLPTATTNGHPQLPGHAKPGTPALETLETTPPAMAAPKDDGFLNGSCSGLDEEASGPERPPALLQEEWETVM
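HEK-293-derived GP2 cells expressing PTHR1 and a GloSensor cAMP reporter, 3,000/well, plated overnight, given luciferin plus IBMX (each 0.5 mM as added) for 1 h at 37 °C, then compound for 1 h at 37 °C. Luminescence was read after 15 min at room temperature.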
GLP-1R inv ag = GLP-1 receptor (human) inverse agonism; HEK293 GLP-1R CRE-luciferase, luminescence, 24 h; GLP-1R form is constitutively active; Potency, µM (highest dose often 38.3 µM), inactives show top-dose activity change, negative = inhibition, hits mostly inhibitors; 410,000 compounds, 1.6% hits; AID 624417; further: on the % scale 0 is the no-effect control and ±100 the full control effect; nearly all actives have a fitted effect of over 55% in size
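Seeding at 200 cells/uL, 12 h culture, 24 hr compound treatment, then luciferase reagent and a luminescence read; cells are HEK293 stably expressing a constitutively active GLP-1R plus cAMP-responsive luciferase.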
Numbers without * were called inactive; i = inactive; ? = inconclusive; nt = no result given; ! = not active in a repeat; [ ] = remark or other dose. Sampled rows, rich in hits. Any-hit rate of the full collection: about 1.7%. The call rests on the fitted dose curve; in most records, active means well fitted curve in the direction sought with a large enough effect; inconclusive means small, poorly fitted or top-dose-only effect, or another doubt; inactive means no such curve, though single readings can be large; an effect the other way counts as inactive or inconclusive. Potency means the concentration at half of the fitted maximal effect.

SMILES	GLP1R ag	HEK293 tox	PTHR1 ag	GLP-1R inv ag
COc1ccc(-c2ccc(C)cc2)cc1[C@H]1[C@@H]2C=CCC[C@@]2(C)C(=O)N1Cc1ccccc1	5%	1%	-36%	10µM*
COc1ccc(S(=O)(=O)NCCSCc2cccc(C)c2)cc1Br	8%	-1%	-15%	11µM*
COc1ccc2c(c1)CC(NC(=O)Nc1c(C)cc(C)cc1C)CO2 (stereo unspecified)	nt	-12%	1%	6%
COC(=O)c1cc(O)cc(OC)c1Oc1cc(C)cc(O)c1C(=O)O	-9%	0%	-20%	8.9µM*
COc1ccc2c(c1)OC[C@H]1[C@H]2N2C(=O)CN(Cc3ccc(Cl)cc3)C(=O)[C@@]2(C)[C@H]1c1ccccc1	-1%	12%	12%	11µM*
O=C(NNc1ccc([N+](=O)[O-])cc1)c1ccccc1F	-1%	?	i	?
CC1CCCN(C(c2cccs2)c2nnnn2Cc2ccccc2)C1 (stereo unspecified)	6%	-3%	-8%[57.5 µM]	11µM*
Cc1nn2c(N3CCN(C)CC3)cc(C(C)(C)C)nc2c1-c1ccccc1	?	?	i	7.1µM*
O=C(c1cnc(N2CCCCC2)c2ccccc12)N1CCN(c2ccc(Cl)cc2)CC1	nt	-11%	-8%	?
CCOC(=O)[C@]12CCC=C1N(Cc1ccc(Cl)cc1Cl)C(=O)[C@H](CC(=O)NCc1cccc(C(F)(F)F)c1)C2	-1%	-4%	-23%	11µM*
Cc1ccc(CN2COc3ccc4c(C)cc(=O)oc4c3C2)cc1	6%	106%	-2%	5%
Cc1ccnc(Nc2nc3ccccc3o2)n1	-6%	?	-38%	2.5µM*
CCc1ccc(NC(=O)CSc2nnc3[nH]c(=O)cc(-c4ccccc4)n23)cc1	nt	-1%	0%	16%
COc1ccc(C(=O)/C(=C/c2cccs2)c2nc3ccccc3o2)cc1	-1%	5%	-19%	11µM*
O=C(NNC(=O)c1cc(-c2ccc(Cl)cc2Cl)nc2ccccc12)Nc1ccccc1	-20%	9%	-26%	2.8µM*
Cc1ccc(S(=O)(=O)N2CCCCC2)cc1NC(=O)COC(=O)C1(C)CC1(Cl)Cl (stereo unspecified)	10%	-7%	-23%	7.9µM*
Cn1c(Oc2ccc(F)cc2)c(C=O)c2ccccc21	5%	-12%	-17%	10µM*
O=C(N/N=C/c1ccc(Cl)cc1Cl)c1n[nH]c2c1CCCC2	1%	?	i	?
COc1ccc(S(=O)(=O)NCC(c2ccc(N(C)C)cc2)N2CCc3ccccc32)cc1F (stereo unspecified)	nt	-1%	-12%	?
C1=CC2=NC34CCCCC3CC3=C(CCCC3)N4C2=CC1=NC1CCCCC1 (stereo unspecified)	-6%	?	-4%	10µM*
CC1CCCN(C(=O)c2ccc(OC3CCN(CCc4ccccc4)CC3)cc2)C1 (stereo unspecified)	3%	?	-16%	8.9µM*
COc1ccccc1C(CCNCc1ccc(N(C)C)cc1)c1ccc(OC(C)C)cc1 (stereo unspecified)	0%	?	-18%	?
Cc1onc(-c2ccccc2Cl)c1C(=O)NC(=S)Nc1ccc(C(C)C)cc1	-5%	5%	-19%	4µM*
COc1ccc(NC(=O)CN(C)CC(=O)Nc2cccc(F)c2)cc1Cl	22%	-14%	-13%	10µM*
COc1ccc(C(=O)OCCc2sc[n+](CC(=O)c3ccccc3)c2C)cc1	6%	2%	-7%	-4%
SMILES	GLP1R ag	HEK293 tox	PTHR1 ag	GLP-1R inv ag
COc1cc([C@H]2c3[nH]c4ccccc4c3C[C@H]3C(=O)N4[C@@H](c5cc(OC)c(OC)c(OC)c5)c5[nH]c6ccccc6c5C[C@H]4C(=O)N23)cc(OC)c1OC	-3%	-83%	-15%	10µM*
C#CCn1c(=NC(=O)CSC(C)=O)sc2cc(F)ccc21	5%	?	i	3.5µM*
O=C(Nc1ccc2nc(SCCOc3ccccc3)sc2c1)c1ccc2c(c1)OCO2	nt	-6%	-17%	-15%
CCOC(=O)c1c(Nc2cccc(C(=O)OC)c2)nnc(-c2ccccc2)c1-c1ccccc1	-6%	1%	-18%	1%
O=C(NCCC1=CCCCC1)C1CCCN(S(=O)(=O)c2cccc3cccnc23)C1 (stereo unspecified)	1%	?	-94%	7.9µM*
O=C1C(=C(c2ccccc2)c2ccccc2)Nc2ccccc21	1%	?	-32%[57.5 µM]	3.2µM*
CCCOC(=O)c1ccc(Oc2cn[nH]c2-c2ccc(OCC)cc2O)cc1	-26%	?	-10%[57.5 µM]	10µM*
COc1ccccc1NC(=O)CN1CCN(CC(=O)Nc2ccc(Cl)c(C(F)(F)F)c2)CC1	-1%	?	-20%	4µM*
O=c1ccc(N=Nc2ccccc2)ccc1O	2%	11µM*	-64%	?
C=CCc1cccc(CNc2nc3ccccc3n2CCC)c1O	-2%	-24%	0%[57.5 µM]	?
CNC(=S)N/N=C(\C)c1ccccc1	-3%	?	-26%	10µM*
COC(=O)c1ccc(Oc2nc3c(c(=O)n(C)c(=O)n3C)n2Cc2ccc(Cl)c(Cl)c2)cc1	nt	9%	i	11%
CCCN(CCC)C(=O)Cn1c(=O)n(-c2cccc(C(F)(F)F)c2)c(=O)c2c(C)c(C)sc21	nt	1%	i	6%
CCC(CC)C(=O)Nc1nnc(SCc2cc(=O)n3cccc(C)c3n2)s1	nt	-7%	-18%	4%
CC1(c2ccc(O)cc2)NC(=O)N(c2ccccc2)N1 (stereo unspecified)	3%	-9%	i	3.2µM*
Cc1cc2oc(C(=O)Nc3nc(-c4ccccc4)ns3)c(C)c2cc1Cl	nt	2%	-5%	1%
Cc1c(N=C2SCC(=O)N2/N=C\c2ccc(Br)cc2)c(=O)n(-c2ccccc2)n1C	0%	14%	i	8.9µM*
O=C1CC(N2CCN(c3ccccn3)CC2)C(=O)N1CC(c1ccccc1)c1ccccc1 (stereo unspecified)	-1%	0%	?	13µM*
Cc1ccccc1C(=O)Nc1cccc(N)c1	-1%	-21%	i	-21%
CCn1cc(CN2CCN(Cc3ccccc3)C(CCO)C2)c2ccccc21 (stereo unspecified)	0%	-23%	i	10µM*
CC(=O)c1ccc(NC(=O)COc2ccccc2-c2nc(C)no2)cc1	nt	2%	i	9%
Cc1occc1-c1nnc(SCC(=O)Nc2ccccc2-c2ccccc2)n1C	0%	-6%	i	-9%
CN1C(=O)C(CC(=O)Nc2ccc(F)cc2)N(Cc2cccs2)C1=S (stereo unspecified)	9%	-24%	-2%	?
O=S(=O)(NC(=S)c1ccccc1)c1ccccc1	-2%	0%	-14%	-9%
COc1ccccc1NC(=S)NC(=O)c1c(-c2ccccc2Cl)noc1C	6%	-4%	-10%	4µM*
